Compound activity from PubChem.
Shown are actives, neighbours in structure and some others; about 1.2% of the full set was active somewhere.
RGS8-Gao = modulates binding of RGS8 to human Galphao. P09471. response (percent of control binding), % at 10 µM. multiplexed bead flow cytometry; actives lie on both sides. 220,000 tested, 0.34% active; in the data active means response below about 60% or above about 140%; inactive means in between;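 further: Galphao activated as the GDP aluminium fluoride complex binding bead-coupled RGS8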
RGS7-Gao = human RGS7-Galphao interaction regulation; 220,000 tested, 0.35% active; binding response (% of control), % at 10 µM; Multiplexed bead flow cytometry, RGS7-Galphao binding; actives lie on both sides; in the data active means binding response below about 49% or above about 150%;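 further: fluorescent Galphao held in activated GDP-AlF4 state binding bead-coupled RGS7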
Avidin bead fluor = avidin bead compound fluorescence profile; Avidin beads, compound fluorescence 488/530 nm, flow cytometry; stronger effect = higher value; fluorescence (KMESF) at 10 µM; 220,000 tested, 0.38% active; in the data active means fluorescence above about 47
RGS4-Gao reg = human RGS4-Galphao interaction regulation; P09471; Multiplexed bead flow cytometry, RGS4-Galphao binding; actives lie on both sides; binding response (% of control), % at 10 µM; 220,000 tested, 0.33% active; AID 1415; in the data active means binding response below about 49% or above about 150%; inactive means in between;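 further: fluorescent Galphao activated with aluminum fluoride binding bead-coupled RGS4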
RGS16-Gao HTS = regulators of human RGS16-Galphao interaction; binding response (% of control), % at 10 µM; bead-based flow cytometry RGS16-Galphao binding, fluorescence; actives lie on both sides; AID 1441; 220,000 tested, 0.38% active;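 further: Galphao activated by GDP with aluminum fluoride before binding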
Target sequence (O15492 whole entry, looked up): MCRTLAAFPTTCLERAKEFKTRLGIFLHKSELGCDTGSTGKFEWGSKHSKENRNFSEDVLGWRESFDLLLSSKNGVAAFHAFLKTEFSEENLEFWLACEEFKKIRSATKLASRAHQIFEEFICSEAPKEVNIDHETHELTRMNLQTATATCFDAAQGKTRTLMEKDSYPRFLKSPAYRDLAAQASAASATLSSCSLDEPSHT
Target sequence (P09471 whole entry, looked up): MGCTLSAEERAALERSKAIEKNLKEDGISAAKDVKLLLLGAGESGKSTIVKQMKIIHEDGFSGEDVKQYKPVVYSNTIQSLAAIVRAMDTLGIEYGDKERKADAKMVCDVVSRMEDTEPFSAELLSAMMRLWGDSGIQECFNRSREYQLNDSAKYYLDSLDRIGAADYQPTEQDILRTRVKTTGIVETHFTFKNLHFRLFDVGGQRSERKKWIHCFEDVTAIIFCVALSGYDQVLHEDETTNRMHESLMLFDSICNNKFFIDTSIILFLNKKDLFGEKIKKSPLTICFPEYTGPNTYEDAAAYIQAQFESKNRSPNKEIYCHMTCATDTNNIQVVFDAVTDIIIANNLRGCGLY
GSH bead fluor = GSH bead compound fluorescence profile | GSH beads flow cytometry, compound fluorescence 488/530 nm; stronger effect = higher value | fluorescence (KMESF) at 10 µM | 190,000 tested, 0.25% active | AID 1776; in the data active means fluorescence above about 89;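 further: glutathione beads carrying GST-tagged Bcl family fusion proteins plus one bare bead set; values are compound well signal with DMSO vehicle wells as background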
RGS4-Gao HTS = modulates binding between human RGS4 and Galphao; shares compounds with RGS16-Gao HTS; multiplexed bead flow cytometry, RGS–Galpha-o binding; RGS4–Galpha-o binding response, % at 10 µM; 1,600 tested, 99% active;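 further: fluorescently labeled Galpha-o bound to GDP with aluminium fluoride binding biotinylated RGS beads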
Biotin-avidin = counter-screen: compounds disrupting biotin binding to avidin beads; shares compounds with RGS16-Gao HTS; streptavidin beads, fluorescein-biotin binding, flow cytometry; inhibition, % at 10 µM; 1,700 tested, under 10 active; AID 1783;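 active means inhibition above 50%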;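 further: median green fluorescence of gated singlet beads compared with DMSO control wells; 0% = DMSO wells and 100% = complete loss of bead fluorescence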
RGS8-Gao single = confirmation of regulators of human RGS8-Galphao interaction. shares compounds with RGS16-Gao HTS. bead-based flow cytometry RGS8-Galphao binding, fluorescence; actives lie on both sides. 1,700 tested, 3% active. AID 1836. binding response (% of control), % at 10 µM; in the data active means binding response below about 72% or above about 130%; inactive means in between;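 further: Galphao activated as GDP AlF4 complex before binding bead RGS8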
RGS7-Gao confirm = confirmation of regulators of human RGS7-Galphao interaction. response (percent of control binding), % at 10 µM. AID 1837. bead-based flow cytometry RGS7-Galphao binding; actives lie on both sides. 1,700 tested, 7.8% active. shares compounds with RGS16-Gao HTS; in the data active means response below about 75% or above about 130%; inactive means in between;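 further: fluorescent Galphao activated with GDP and aluminum fluoride binding bead-coupled RGS7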
RGS16-Gao single = confirmation of regulators of human RGS16-Galphao interaction. shares compounds with RGS16-Gao HTS. bead-based flow cytometry, RGS16-Galphao binding; actives lie on both sides. response (% of control binding), % at 10 µM. 1,700 tested, 4% active. AID 1838; in the data active means response below about 74% or above about 130%; inactive means in between;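 further: Galphao activated as the GDP aluminium fluoride complex binding bead-coupled RGS16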
RGS4-Gao confirm = RGS4-Galphao interaction regulation, single point confirmation | shares compounds with RGS16-Gao HTS | RGS4-Galphao binding, multiplexed bead flow cytometry; actives lie on both sides | binding response (% of control), % at 10 µM | 1,700 tested, 4% active | AID 1840; in the data active means binding response below about 74% or above about 130%; inactive means in between
RGS19-Gao single = RGS19-Galphao interaction regulation, single point confirmation; shares compounds with RGS16-Gao HTS; bead-based flow cytometry RGS19-Galphao binding; actives lie on both sides; response (percent of control binding), % at 10 µM; 1,700 tested, 5% active; AID 1841; in the data active means response below about 50% or above about 160%; inactive means in between;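 further: 100% = no compound control and 0% = blank background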
The depositor's hits bear a star; [ ] = dose if it differs, or a comment. Unless noted, how the calls were made is not given here.

Results for COc1cc(C2/C(=C(/O)c3ccccc3)C(=O)C(=O)N2c2ccccn2)ccc1O (stereo unspecified) ?
RGS8-Gao: 98; RGS7-Gao: 93; Avidin bead fluor: 10; RGS4-Gao reg: 97; RGS16-Gao HTS: 99; GSH bead fluor: 21

How did CC(C)(C(=O)Nc1nccs1)c1ccccc1 do in these assays?
RGS8-Gao: 139; RGS7-Gao: 156*[activator]; Avidin bead fluor: 12; RGS4-Gao reg: 137; RGS16-Gao HTS: 147; GSH bead fluor: 13; RGS4-Gao HTS: 137*; Biotin-avidin: 3; RGS8-Gao single: 103; RGS7-Gao confirm: 109; RGS16-Gao single: 104; RGS4-Gao confirm: 106; RGS19-Gao single: 107

How did COc1cccc(-c2noc(CCCC(=O)N3CCOCC3)n2)c1 do in these assays?
RGS8-Gao: 98; RGS7-Gao: 102; Avidin bead fluor: 14; RGS4-Gao reg: 95; RGS16-Gao HTS: 103; GSH bead fluor: 23

How did O=C(CCn1c(=S)oc2ccccc21)Nc1cccc(O)c1 do in these assays?
RGS8-Gao: 15*; RGS7-Gao: 9.9*; Avidin bead fluor: 0; RGS4-Gao reg: 22*; RGS16-Gao HTS: 12*; GSH bead fluor: 16; Biotin-avidin: 0; RGS8-Gao single: 99; RGS7-Gao confirm: 102; RGS16-Gao single: 97; RGS4-Gao confirm: 99; RGS19-Gao single: 104

Results for Cc1ccc(CN(c2ccc(C(=O)Nc3cccnc3)cc2)S(C)(=O)=O)cc1 ?
RGS8-Gao: 32*; RGS7-Gao: 16*; Avidin bead fluor: 4; RGS4-Gao reg: -2.8*; RGS16-Gao HTS: 4.8*; GSH bead fluor: 10; Biotin-avidin: -3; RGS8-Gao single: 101; RGS7-Gao confirm: 104; RGS16-Gao single: 103; RGS4-Gao confirm: 102; RGS19-Gao single: 103

How did Cn1c(=O)c2c(nc(NCCO)n2CCc2ccccc2)n(C)c1=O do in these assays?
RGS8-Gao: 92; RGS7-Gao: 94; Avidin bead fluor: 3; RGS4-Gao reg: 90; RGS16-Gao HTS: 69; GSH bead fluor: 15

What do the screens show for `CCOC(=O)c1ccc(NC(=O)CSc2nnc(Cn3c(=O)sc4ccccc43)n2C)cc1`?
RGS8-Gao: 94; RGS7-Gao: 173*[activator]; Avidin bead fluor: 89*; RGS4-Gao reg: 109; RGS16-Gao HTS: 101; GSH bead fluor: 26; RGS4-Gao HTS: 109*; Biotin-avidin: -2; RGS8-Gao single: 99; RGS7-Gao confirm: 101; RGS16-Gao single: 101; RGS4-Gao confirm: 99; RGS19-Gao single: 88

What do the screens show for `CCOc1c(O)ccc(C2NC(=O)N(C)C(C)=C2C(=O)OC)c1[N+](=O)[O-]` (stereo unspecified)?
RGS8-Gao: 80; RGS7-Gao: 436*[activator]; Avidin bead fluor: 168*; RGS4-Gao reg: 130; RGS16-Gao HTS: 89; GSH bead fluor: 20; RGS4-Gao HTS: 130*; Biotin-avidin: 0; RGS8-Gao single: 98; RGS7-Gao confirm: 98; RGS16-Gao single: 97; RGS4-Gao confirm: 97; RGS19-Gao single: 100
